Assay results published in PubChem BioAssay AID1159580 (chemical genetic matrix, 2015).
“And” between values parts separate entries of the source, which are not always exact repeats. Identical values can stand only once. The campaign covered roughly 5,500 compounds. About 2,000 (36%) were called active. Inconclusive results (about 18%) are left out. Cut-off read from the data, not from the text of the source: active = normalized growth mostly below about 0.91 (no sharp cut-off); inconclusive = no clear call, values can overlap the other calls; inactive = mostly above about 0.92. The list shows a part of the results.

Assay: chemical genetic growth profiling, strain panel (AID 1159580);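 note: tested at 20 µM; growth read once vehicle control cultures reached saturation at 30 °C; 1 = growth at the plate median or of vehicle wells; lower values mean less growth of the strain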
Conditions: S. cerevisiae deletion strains, growth OD

Measured: normalized growth

NNC(=O)c1ccncc1
inactive: locus YAL013W, strain DEP1, hits give low values 1.01 | locus YAL021C, strain ccr4, hits give low values 1.01 | locus YAL026C, strain drs2, hits give low values 0.991 | locus YAL030W, strain snc1, hits give low values 1.03 | locus YBL061C, strain skt5, hits give low values 1.01 | locus YBR009C, strain hhf1, hits give low values 0.986 | locus YBR021W, strain FUR4, hits give low values 1.01 | locus YBR023C, strain chs3, hits give low values 1.01 | locus YBR171W, strain sec66, hits give low values 1.02 | locus YBR229C, strain ROT2, hits give low values 1.01 | locus YBR231C, strain swc5, hits give low values 1.03 | locus YBR279W, strain paf1, hits give low values 1.01 | locus YCL011C, strain gbp2, hits give low values 0.984 | locus YCL016C, strain dcc1, hits give low values 0.981 | locus YCL029C, strain bik1, hits give low values 1 | locus YCL061C, strain MRC1, hits give low values 1.02 | locus YCL069W, strain vba3, hits give low values 1.02 | locus YCR088W, strain abp1, hits give low values 1.02 | locus YDL005C, strain med2, hits give low values 1.01 | locus YDL035C, strain GPR1, hits give low values 1.01 | locus YDL040C, strain nat1, hits give low values 1 | locus YDL074C, strain BRE1, hits give low values 1.03 | locus YDL101C, strain DUN1, hits give low values 1.01 | locus YDL185W, strain tfp1, hits give low values 0.991 | locus YDL192W, strain arf1, hits give low values 0.995 | locus YDR001C, strain nth1, hits give low values 1.02 | locus YDR069C, strain doa4, hits give low values 1.02 | locus YDR101C, strain arx1, hits give low values 0.997 | locus YDR137W, strain rgp1, hits give low values 0.989 | locus YDR159W, strain sac3, hits give low values 0.943 | locus YDR162C, strain NBP2, hits give low values 1.02 | locus YDR195W, strain ref2 1 | locus YDR297W, strain sur2, hits give low values 1.01 | locus YDR318W, strain mcm21, hits give low values 0.993 | locus YDR334W, strain swr1, hits give low values 1.01 | locus YDR335W, strain msn5, hits give low values 1.01 | locus YDR388W, hits give low values 0.992 | locus YDR392W, strain spt3, hits give low values 0.941 | locus YDR502C, strain sam2, hits give low values 0.993 | locus YEL003W, strain gim4, hits give low values 1.04 | locus YEL037C, strain rad23, hits give low values 1.02 | locus YEL061C, strain CIN8 (second series), hits give low values 1.01 | locus YEL061C, strain CIN8, hits give low values 1.01 | locus YER015W, strain faa2, hits give low values 1.01 | locus YER016W, strain bim1, hits give low values 1 | locus YER110C, hits give low values 0.988 | locus YER111C, strain swi4, hits give low values 1.01 | locus YER155C, strain BEM2 (second series), hits give low values 1.03 | locus YER155C, strain BEM2, hits give low values 1.01 | locus YER167W, strain BCK2, hits give low values 1 | locus YFR010W, strain ubp6, hits give low values 1.02 | locus YGL078C, strain dbp3, hits give low values 0.992 | locus YGL086W, strain mad1, hits give low values 1.01 | locus YGL167C, strain pmr1, hits give low values 1 | locus YGL173C, strain kem1, hits give low values 1.05 | locus YGL227W, strain vid30, hits give low values 1.02 | locus YGL240W, strain doc1, hits give low values 1.02 | locus YGL248W, strain PDE1, hits give low values 1.01 | locus YGL253W, strain hxk2, hits give low values 1.01 | locus YGR135W, strain pre9, hits give low values 0.971 | locus YGR252W, strain gcn5, hits give low values 0.943 | locus YHR013C, strain ard1, hits give low values 0.962 | locus YHR027C, strain rpn1, hits give low values 1.02 | locus YHR030C, strain SLT2, hits give low values 1 | locus YHR079C, strain IRE1 (second series), hits give low values 0.998 | locus YHR079C, strain IRE1, hits give low values 1.01 | locus YHR094C, strain hxt1, hits give low values 0.989 | locus YHR129C, strain ARP1, hits give low values 1.01 | locus YHR142W, strain chs7, hits give low values 1.01 | locus YHR200W, strain rpn10, hits give low values 1 | locus YIL066C, strain RNR3, hits give low values 1.02 | locus YIL073C, strain SPO22, hits give low values 1.01 | locus YIL125W, strain kgd1, hits give low values 1.01 | locus YIR030C, strain dcg1, hits give low values 1 | locus YJL092W, strain hpr5, hits give low values 1.01 | locus YJL095W, strain BCK1 (second series), hits give low values 1.01 | locus YJL095W, strain BCK1, hits give low values 1.02 and 0.991 | locus YJL115W, strain asf1, hits give low values 1.01 | locus YJL129C, strain trk1, hits give low values 1.02 | locus YJL134W, strain LCB3, hits give low values 1.01 | locus YJL154C, strain vps35, hits give low values 1.01 | locus YJL164C, strain tpk1, hits give low values 0.991 | locus YJL166W, strain qcr8, hits give low values 1.03 | locus YJL168C, strain set2, hits give low values 0.992 | locus YJL187C, strain SWE1 (second series), hits give low values 1.01 | locus YJR043C, strain POL32, hits give low values 1.01 | locus YJR066W, strain TOR1, hits give low values 0.932
